DT40 TDP1 CPT: qHTS for Inhibitors of human tyrosyl-DNA phosphodiesterase 1 (TDP1): qHTS in cells in presence of CPT. chicken DT40 Tdp1-/-;hTDP1 cells + 20 nM CPT, ATP luminescence, 48 h. Potency, µM (doses to about 46.2 µM), hits mostly inhibitors. hit rate 12% among 420,000; further: nearly all actives have a fitted effect of over 55% in size
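Cell growth measured by CellTiter-Glo luminescence after a minimum 48 h, 37 C compound exposure with 20 nM CPT in Tdp1-knockout DT40 cells stably expressing hTDP1, seeded 400/well; qHTS titration format.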
TGFb inhibitor: qHTS for Inhibitors of TGF-b; hit rate 1.2% among 410,000; HepG2 CAGA-GFP TGF-b/SMAD3 reporter, GFP fluorescence, 18 h; TGF-beta stimulated, 500 pg/mL final; Potency, µM (highest dose often 46.1 µM), hits mostly inhibitors; further: nearly all actives have a fitted effect of over 65% in size
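HEPG2 CAGA-GFP cells (1000/well, DMEM with 1% FBS) were pre-incubated 2 h at 37 degrees C, given compound by pin tool, then stimulated with TGF-beta at 500 pg/mL final for 18 h before per-cell GFP fluorescence imaging.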
TDP1 inh: qHTS Assay for Inhibitors of Tyrosyl-DNA Phosphodiesterase (TDP1). AID 485290, 2010. hit rate 0.28% among 350,000. Potency, µM (highest dose often 130 µM), hits mostly inhibitors. recombinant TDP1, AlphaScreen DNA substrate cleavage. Tyrosyl-DNA phosphodiesterase 1 (Homo sapiens), Q9NUW8; further: nearly all actives have a fitted effect of over 40% in size
Target sequence (Q9NUW8 whole entry, looked up): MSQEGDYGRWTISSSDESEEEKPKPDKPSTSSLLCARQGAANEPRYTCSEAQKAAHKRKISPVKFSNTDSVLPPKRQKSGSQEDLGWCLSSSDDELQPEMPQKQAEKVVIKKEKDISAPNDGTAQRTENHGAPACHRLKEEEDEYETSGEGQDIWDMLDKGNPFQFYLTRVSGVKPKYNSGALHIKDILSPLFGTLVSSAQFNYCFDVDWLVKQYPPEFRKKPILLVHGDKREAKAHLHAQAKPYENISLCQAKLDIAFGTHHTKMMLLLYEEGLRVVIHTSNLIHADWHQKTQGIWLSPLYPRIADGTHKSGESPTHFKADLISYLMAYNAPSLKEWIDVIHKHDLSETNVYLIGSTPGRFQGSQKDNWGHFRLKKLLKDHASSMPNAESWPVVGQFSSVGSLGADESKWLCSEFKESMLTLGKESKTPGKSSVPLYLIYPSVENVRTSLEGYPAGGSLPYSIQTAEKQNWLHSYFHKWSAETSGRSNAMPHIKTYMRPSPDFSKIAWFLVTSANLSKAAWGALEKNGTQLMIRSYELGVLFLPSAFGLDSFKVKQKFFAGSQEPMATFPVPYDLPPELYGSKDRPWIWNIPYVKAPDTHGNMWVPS
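Recombinant E. coli-expressed Tdp1 (1 nM) preincubated with compound 15 min at RT, then 5'-biotin/3'-phosphotyrosine-FITC DNA substrate (15 nM) added for 5 min. AlphaScreen beads (10 ug/ml) added, 10 min RT; tyrosine-FITC cleavage read as signal loss.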
TDP1 cell noCPT: qHTS for Inhibitors of human tyrosyl-DNA phosphodiesterase 1 (TDP1): qHTS in cells in absence of CPT; DT40 Tdp1-/- hTDP1 cells, no CPT, ATP luminescence, 48 h; Potency, µM (series often up to 46.2 µM), actives largely listed as inhibitors; hit rate 15% among 420,000; AID 686978, 2013; further: nearly all actives have a fitted effect of over 55% in size
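Stably hTDP1-transfected Tdp1-null chicken DT40 cells were treated with library compounds minus camptothecin and grown for at least 48 hr at 37 °C, after which cellular ATP was quantified by luminescence.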
HepG2 viability: qHTS for Inhibitors of TGF-b: Cytotox Counterscreen | HepG2 CAGA-GFP viability, ATP luminescence, 18 h | Potency, µM (series often up to 46.1 µM), usual class: cytotoxic | hit rate 0.76% among 410,000 | AID 588856, 2011
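HepG2 CAGA-GFP cells (1000/well, DMEM with 1% FBS) received compound, then TGF-beta at 500 pg/mL final, and were incubated 18 hours at 37 degrees C. Viability was read by CellTiter-Glo luminescence. Media-only wells were set as complete cell-killing and DMSO as no toxicity.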
IL1B secr inh: qHTS for Inhibitors of Inflammasome Signaling: IL-1-beta AlphaLISA Primary Screen. activity change, % at 57.5 µM. hit rate 4.7% among 360,000. AID 743279, 2014. THP-1 LPS/ATP IL-1B secretion, AlphaLISA, 16 h; stronger effect = lower value; in the data active means activity change below about -50%; inconclusive means mostly about -30% to -49%
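Secreted IL-1B measured by AlphaLISA bead assay after 16 h compound exposure of THP-1 cells; compounds (final up to 57.5 uM) added 1 h before LPS (250 ng/mL) and ATP (1.25 mM) stimulation; lower signal means less secretion.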
Numbers stand for hits; n = inactive; u = inconclusive; x = no result shown; ! = not active in a repeat; [ ] = another dose, or the depositor's remark. Only some compounds are listed: those with a hit (about 19% of all), similar ones and a draw of the others. Unless noted, the call rests on the fitted dose curve; in most records, active means well fitted curve in the direction sought with a large enough effect; inconclusive means small, poorly fitted or top-dose-only effect, or another doubt; inactive means no such curve, though single readings can be large; an effect the other way counts as inactive or inconclusive.

SMILES	DT40 TDP1 CPT	TGFb inhibitor	TDP1 inh	TDP1 cell noCPT	HepG2 viability	IL1B secr inh
CC(C)=C1CCC(C)CC1=NNC(N)=S (stereo not given)	u	u	x	20.6µM	n	u
COc1cccc(CN2CCC(C(=O)Nc3ccc(-c4cccc(C)c4)cc3)CC2)c1O	16µM	u	x	16µM	n	n
COc1cccc(CNc2nc3cc(-c4ccccc4)sc3c(=O)n2C)c1OC	16µM	u	x	29µM	10µM	n
Oc1ccccc1C1CC(c2cccs2)=NC(c2ccc(Cl)cc2)N1 (stereo not given)	21µM	20µM	n	4.1µM	n	u
CCOC(=O)C1=C(CS(=O)(=O)c2cccc(C(F)(F)F)c2)NC(=O)NC1c1cccc(OC)c1 (stereo not given)	u	n	n	u	n	x
Cc1cc2c(cc1S(=O)(=O)N1CCN(c3ccccc3)CC1)OCCN2C	7.31µM	n	x	n	n	n
Cc1ccc2nc(CSc3nnc(NC(=O)COc4ccccc4)s3)cc(=O)n2c1	n	n	n	n	n	x
O=C(COc1ccc2c3c(c(=O)oc2c1)CCCC3)N1CCN(c2ccc(F)cc2)CC1	23.1µM	n	n	u	n	n
CC(=O)c1ccc(-n2c(=O)[nH]c(=O)c3c(N)c(C(=O)c4ccc(Cl)cc4)sc32)cc1	u	u	x	3.66µM	n	n
COc1ccc(-c2cc3nc(C)c(CCC(=O)NCCc4ccc(Cl)cc4)c(C)n3n2)c(OC)c1	13µM	n	n	29µM	n	x
C[C@@H](c1ccccc1)N1C[C@@H](COCc2ccccc2)Oc2cc(N3CC[C@H](O)C3)ccc2S1(=O)=O	u	x	x	18µM	x	n
CC[C@]12c3[nH]c4cc(CCC(=O)N(C)C)ccc4c3CCN1C(=O)[C@@H](CC(=O)NC/C=C(\C)CCC=C(C)C)C[C@@H]2C(=O)N1CCN(C(=O)c2ccco2)CC1	10µM	u	n	5.8µM	n	n
CCc1ccc(S(=O)(=O)Nc2ccc3oc(C)c(C(=O)OCCOC)c3c2)cc1	u	u	x	u	n	x
O=C(NNC1=C(C(=O)C(F)(F)F)CCC1)c1ccc(Cl)cc1	u	11µM	n	u	10µM	n
Cc1c(C(=O)NCc2ccc(Cl)c(Cl)c2)sc(=O)n1Cc1ccc(S(C)(=O)=O)cc1	u	n	x	18µM	n	u
Cc1ccc(Cl)cc1NC(=O)C1CCCN(S(=O)(=O)c2cccc3cccnc23)C1 (stereo not given)	u	n	n	u	n	x
O=C(NCCCN1CCN(c2ccccc2)CC1)c1sc2ncccc2c1-n1cccc1	u	n	n	u	n	x
COc1ccc(CCn2c3c(c(=O)[nH]c2=S)CN(C)CN3)cc1OC	n	x	n	n	x	x
COC(=O)CNC(=S)NC(=O)c1ccc(C(C)(C)C)cc1	n	n	n	n	n	n
COc1ccc(CN(CCC(c2ccccc2)c2ccc(OC(C)C)cc2)C(=O)CCl)cc1OC (stereo not given)	2.1µM	u	n	2.9µM	10µM	-99
CCOc1ccccc1NC(=O)c1cccc(NC(=O)c2ccco2)c1	1.5µM	n	n	1.6µM	n	n
N#Cc1ccc(OCC(O)CN2CCN(CC(O)COc3ccc(C#N)cc3)CC2)cc1 (stereo not given)	u	n	n[0.0935 µM]	26µM	n	n
Cc1ccc(NC(=O)c2cc(=O)[nH]c3ccccc23)cc1	n	n	x	n	n	n
O=C(NCC(c1ccco1)N1CCN(c2ccccc2)CC1)C1CCCCC1 (stereo not given)	u	n	x	23µM	n	n
CC#CCN1c2ccccc2[C@]23C[C@@H](C(=O)OC)N(C(=O)CC(C)C)C2=NC(C(=O)OC)=C(C(=O)OC)[C@H]13	x	x	n[12.3 µM]	x	x	x
SMILES	DT40 TDP1 CPT	TGFb inhibitor	TDP1 inh	TDP1 cell noCPT	HepG2 viability	IL1B secr inh
Cc1ccc(C2C=CC(C#N)=CN2Cc2ccccc2)cc1 (stereo not given)	23µM	n	x	u	n	n
COc1ccc(C)cc1NC(=O)C1CCN(S(=O)(=O)c2cc(Br)cc3c2N(C(C)=O)CC3)CC1	n	n	n	n	n	x
Cc1csc(NC(=O)CSc2nc(C(C)C)nc3c2c(=O)n(C)c(=O)n3C)n1	10.3µM	n	n	4.61µM	n	n
CCCCC[n+]1ccn(C2=C([O-])c3ccccc3C(=O)/C2=N\S(=O)(=O)c2ccc(Cl)cc2)c1	4.61µM	3.16µM	x	2.91µM	3.55µM	n
Cc1cc(NC(=O)c2cccc3c2C(=O)N(C2CCCCC2)C3)ccc1Br	n	n	n	n	n	n
C[C@@H](C1[C@@H](O)CC2C3C=CC4C[C@@H](O)CC[C@]4(C)[C@H]3CC[C@@]21C)[C@@H]1CCCCN1 (stereo not given in full)	1.6µM	x	n	1.2µM	x	x
O=C1c2nc3cc(-c4ccco4)[nH]n3c(=O)c2CN1Cc1ccccc1	n	n	x	n	n	n
Cc1ccc(C(=O)NCCC(=O)NCc2ccco2)cc1	n	n	n	n	n	n
CCOc1cc2c3c(c1)C1(OCCO1)C(=O)N3C(C)(C)CC2C (stereo not given)	u	n	n	u	n	n
CCn1c(CSCc2ccc(F)cc2)nnc1SCC(=O)N1CCN(c2ccccc2)CC1	u	n	n	23µM	n	u
CCOC(=O)C1CCN(c2ncnc3c2c(-c2ccccc2)cn3-c2ccc(Cl)cc2)CC1	n	n	n	u	n	x
CCN(CC(=O)Nc1ccccc1OC)CC(=O)Nc1sccc1C#N	u	n	n	u	n	n
Cc1ccc(S(=O)(=O)c2nc(-c3ccccc3)oc2SCC(=O)NC2CCCCC2)cc1	n	n	n	n	n	x
CN1CCc2c(c3cnc4cc(Cl)ccc4c3n2C)C1	u	n	n	u	n	x
COc1ccc(N2CCN(C(=O)CN3CCN(C(c4ccccc4)c4ccccc4)CC3)CC2)cc1	u	u	n	23.1µM	n	n
CO[C@H]1C=CO[C@@]2(C)Oc3c(C)c(O)c4c(O)c(c5c(nc6cc(C)ccn65)c4c3C2=O)NC(=O)/C(C)=C\C=C[C@H](C)[C@H](O)[C@@H](C)[C@@H](O)[C@@H](C)[C@H](OC(C)=O)[C@@H]1C	u	x	x	13µM	x	x
O=C1c2ccccc2C(=O)N1CCOc1ccccc1Br	n	n	n	n	n	n
O=C(NC1CCOCC1)C1CCC(=O)N(CCc2ccc(Cl)cc2)C1 (stereo not given)	n	n	n	n	n	n
CN(CCc1ccc(Cl)c(Cl)c1)CCN1CCCC1	8.2µM	x	n	24µM	x	x
O=C(COc1ccccc1-c1nc(-c2ccccc2)no1)Nc1cccc([N+](=O)[O-])c1	2.59µM	n	n	u	n	x
O=C(c1ccc2c(c1)OCCO2)N(Cc1cccnc1)c1nc2ccc(F)cc2s1	u	n	n	u	n	x
Fc1cc(Br)ccc1Nc1c2c(nc3nc(-c4cccs4)nn13)CCCC2	20.6µM	10µM	n	18.4µM	n	x

Source: PubChem
